Measurements taken from PubChem BioAssay (NCI).
This is part of a sample that, as a whole, favours compounds with a hit. Of some 79,000 tested, about 15% had one in any assay. Cut-off read from the data, not from the text of the source: active = growth inhibition above about 70%; inactive = the rest.

How the values were obtained:
[1] = NCI Yeast Anticancer Drug Screen. Data for the rad50 strain (AID 155);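 note: 0% = growth of vehicle-only cultures of the same strain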; conditions: S. cerevisiae rad50 strain growth inhibition; at 50.0 µM; hits give high values
Outline: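 DNA repair mutant yeast, compound exposure, growth read-out; inhibition is taken relative to vehicle.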

[2] = NCI Yeast Anticancer Drug Screen. Data for the mec2-1 strain (AID 157); conditions: S. cerevisiae mec2-1 strain, at 50.0 µM, hits give high values
Outline: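 Compounds were applied to mec2-1 yeast cells. Their growth was then compared with that of vehicle-treated cultures to give growth inhibition.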

[3] = NCI Yeast Anticancer Drug Screen. Data for the sgs1 mgt1 strain (AID 161);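 note: 0% = growth of cultures given vehicle only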; conditions: S. cerevisiae sgs1 mgt1 strain, at 50.0 µM, hits give high values
Outline: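 Yeast cells carrying a defined DNA-repair defect were exposed to test compounds. Growth inhibition was measured relative to vehicle-treated controls.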

[4] = NCI Yeast Anticancer Drug Screen. Data for the cln2 rad14 strain (AID 165);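 note: 0% = growth equal to vehicle treated cultures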; conditions: S. cerevisiae cln2 rad14 strain, at 50.0 µM, hits give high values
Outline: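 Strain: cln2 rad14 yeast, altered in cell cycle control and DNA damage repair. Read-out: growth inhibition vs vehicle.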

[5] = NCI Yeast Anticancer Drug Screen. Data for the bub3 strain (AID 167); conditions: S. cerevisiae bub3 mutant strain, at 50.0 µM, hits give high values
Outline: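 In this screen, a yeast mutant lacking normal mitotic checkpoint function is challenged with compound. Relative growth versus vehicle gives the inhibition value.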

[6] = NCI Yeast Anticancer Drug Screen. Data for the mlh1 rad18 strain (AID 175); conditions: S. cerevisiae mlh1 rad18 strain growth inhibition; at 50.0 µM; hits give high values
Outline: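 A repair-deficient yeast strain is exposed to test compound, and growth is scored relative to vehicle-treated controls.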

Measured: growth inhibition

O=C(O)c1cncc(C(=O)O)c1
inactive: [1] -37% | [2] -12.7% | [3] -14.7% | [4] -7.6% | [5] -47.5% | [6] -24.6%

CON(C)C(C#N)=C(C#N)C#N
inactive: [1] 9.75% | [2] 1.85% | [3] 21.1% | [4] 7.05% | [5] 8.1% | [6] 25.2%

CC1=C(C)C2C3C(=O)NC(=O)C3C1C1C3C(=O)NC(=O)C3C21 (configuration not stated)
inactive: [1] -21.8% | [2] -7.75% | [3] 7.3% | [4] -12.8% | [5] 10.1% | [6] 17.1%

COc1[nH]c2ccccc2c1C=O
inactive: [1] 45.1% | [2] 30.6% | [3] 22.3% | [4] 17.1% | [5] 11% | [6] 24.1%

CC(C)=Cc1cc(C(=O)Nc2ccc(Cl)c(Cl)c2)nc(N)n1
inactive: [1] -25.2% | [2] -45.4% | [3] -10.6% | [4] -0.5% | [5] -41.8% | [6] -32.1%

CSCCCNC(=O)NS(=O)(=O)c1ccc(C)cc1
inactive: [1] 6.55% | [2] -1.35% | [3] 8.95% | [4] 7.75% | [5] 6.6% | [6] 2.85%

Cn1/c(=N\N=C2\C=C3CCCCC3(C)CC2)sc2ccccc21 (configuration not stated)
inactive: [1] 12.7% | [2] 12.2% | [3] 22.9% | [4] 33.2% | [5] -8.8% | [6] 47.1%

C=CCC[P+](c1ccccc1)(c1ccccc1)c1ccccc1
inactive: [1] 37.2% | [2] 34.1% | [3] 28.2% | [4] -3.4% | [5] 9.1% | [6] 8.75%

O=C1Cc2c(-c3cccs3)cc(-c3ccccc3)nc2-c2ccccc2N1
inactive: [1] 0% | [2] -3.9% | [3] 3.4% | [4] 18.2% | [5] -4.75% | [6] 7.85%

Cn1c(=O)c2ncn(CC(O)COc3ccccc3)c2n(C)c1=O (configuration not stated)
inactive: [1] 2.15% | [2] 3.1% | [3] 11.8% | [4] -2.8% | [5] 25.9% | [6] 16.3%

CCCC(=O)C(=O)CCC
inactive: [1] -5.25% | [2] -17.4% | [3] 2.3% | [4] -26.1% | [5] -0.15% | [6] -3.45%

N#Cc1ccc(NN=NCCOCCCl)cc1
inactive: [1] 18.3% | [2] 26.6% | [3] 17.9% | [4] 34.9% | [5] 27.1% | [6] 23.6%

FC(F)(F)c1nc2ccccc2[nH]1
inactive: [1] 16.9% | [2] -1.4% | [3] 9.55% | [4] 14.8% | [5] -1.65% | [6] 13.3%

CC(C)CC(NC(=O)CNC(=O)/C=C/c1ccco1)C(N)=O (configuration not stated)
inactive: [1] -16.9% | [2] -29% | [3] -9.2% | [4] -11.2% | [5] -10.1% | [6] -18.5%

NNC(=O)C(=O)NN
inactive: [1] -24% | [2] -16.4% | [3] -1.85% | [4] -27.7% | [5] -1.75% | [6] -20.6%

CN(C)c1ccc(/C=N/NC(=S)Nc2cccc3cccnc23)cc1
inactive: [1] 18.6% | [2] -3.05% | [3] 1.4% | [4] 20.3% | [5] 20.6% | [6] -2.8%

CC1(c2ccccc2)N=C(C(N)=O)c2[nH]cnc2N1 (configuration not stated)
inactive: [1] -11.8% | [2] -41.1% | [3] -29.1% | [4] 1.85% | [5] 8.7% | [6] -11.8%

C[C@H](CCC(=O)O)[C@H]1CC[C@H]2[C@@H]3[C@@H](O)C[C@@H]4C[C@H](O)CC[C@]4(C)[C@H]3C[C@H](O)[C@]12C
inactive: [1] -3.3% | [2] -7.05% | [3] 11.1% | [4] -20.6% | [5] -14.7% | [6] 7.8%

Cc1ccc(S(=O)(=O)NC(=O)NCCCS(C)=O)cc1 (configuration not stated)
inactive: [1] -3.5% | [2] -6.5% | [3] 6.8% | [4] -7.8% | [5] 2.9% | [6] 10.3%

Cc1nc2c(Cl)cc(Cl)cc2c(Cl)c1CCCl
inactive: [1] 29.9% | [2] 30.2% | [3] 49.5% | [4] 18.9% | [5] 39.6% | [6] 45.6%

CCCCC(=CC(C)(C)C)CCCC
inactive: [1] 22.9% | [2] -2.4% | [3] -7.7% | [4] 7.95% | [5] 20.6% | [6] 14.5%

CN(N=O)C(=O)NCc1ccc(Cl)cc1
inactive: [1] -0.1% | [2] 15.8% | [3] 17.6% | [4] 12.4% | [5] 8.05% | [6] 1.15%

C=CCc1oc(C)nc1CCCC
inactive: [1] 0.2% | [2] -0.1% | [3] 16.7% | [4] 27.4% | [5] 5.85% | [6] 23.3%

CCOC(=O)c1nc2ccccc2nc1NCc1ccc(Cl)cc1Cl
inactive: [1] 6.45% | [2] 19% | [3] -24.7% | [4] 8% | [5] -16.6% | [6] -30.9%

Nc1cc2c(cc1Br)-c1ccc(Br)cc1C2=O
inactive: [1] -6.65% | [2] -6.65% | [3] -0.7% | [4] -30.2% | [5] 21.4% | [6] -5.25%

CCN(CC)CC
inactive: [1] -8.4% | [2] -6.2% | [3] -21.2% | [4] -53.4% | [5] -19% | [6] 19.4%

CC(C)CC(CC(C)C)OC(=O)Nc1ccccc1
inactive: [1] -1% | [2] 17.3% | [3] 9.05% | [4] 33.6% | [5] 30.1% | [6] 25.9%

CC1=NN(C(=O)Cc2ccccc2)C(=O)/C1=C\c1ccco1
inactive: [1] -37.9% | [2] -37.4% | [3] -47.9% | [4] -13.8% | [5] -25.9% | [6] -55.9%

O=C(/C=C/CBr)NC(Cc1ccccc1)C(=O)O (configuration not stated)
inactive: [1] -1.45% | [2] -8.6% | [3] -18.1% | [4] -4% | [5] 15.6% | [6] -4.2%

N#CC(O)CCOCc1ccccc1 (configuration not stated)
inactive: [1] 9% | [2] -10.1% | [3] -5.45% | [4] -18.9% | [5] -5% | [6] -14.2%

O=C(C(O)c1ccccc1)N1CCCCC1 (configuration not stated)
inactive: [1] 32.6% | [2] 14.2% | [3] -2.95% | [4] 9.85% | [5] 4.3% | [6] 21.6%

Cc1ccc(C(=O)N(Cc2ccccc2)Cc2ccccc2)cc1N=NN(C)C
inactive: [1] -44.8% | [2] -39.5% | [3] -55.6% | [4] -8.2% | [5] -31.4% | [6] -22.2%

CS(=O)(=O)N1C=CC2C(C=C1)C1(c3ccccc3)OC2(c2ccccc2)c2ccccc21 (configuration not stated)
inactive: [1] -9.75% | [2] -9.25% | [3] 0.35% | [4] -39.7% | [5] 2.95% | [6] -19.5%

COc1ccccc1N=Nc1c(-c2ccccc2)nn(C(=O)CC(=O)Nc2cccc(C)c2)c1-c1ccccc1
inactive: [1] 29.1% | [2] 17.5% | [3] 4.9% | [4] 5.65% | [5] 52.5% | [6] 27.3%

CCO[C@@H]1C2C=CC(C2)[C@H]1[N+](=O)[O-] (some centres not stated)
inactive: [1] -11.8% | [2] 12.2% | [3] -5.65% | [4] 15.4% | [5] 3.05% | [6] -5.4%

NC(=O)N/N=C(\CC1OC(=O)c2ccccc21)c1ccc([N+](=O)[O-])cc1 (configuration not stated)
inactive: [1] 5.4% | [2] 3.85% | [3] -17.6% | [4] 3.85% | [5] -23.9% | [6] 0%

COc1ccc(-c2nc3ccccc3[nH]2)cc1
inactive: [1] 16.4% | [2] -2.7% | [3] 1.7% | [4] -4% | [5] -21.5% | [6] -3.1%
